PAFAH1B2 FP inh: PAFAH1B2 (human) inhibition. P68402. 340,000 compounds, 1.2% hits. recombinant PAFAH1B2, FP-rhodamine activity probe, fluorescence polarization. inhibition, % at 3.39 µM;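 active = inhibition above the mean of all tested compounds plus 3 SD, cut at about 24% in these data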
pPAFAH FP inh: pPAFAH (human) enzyme inhibition; Q13093; recombinant pPAFAH, FP-rhodamine probe fluorescence polarization; inhibition, % at 3.39 µM; 330,000 compounds, 1.5% hits;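 active = inhibition above the mean inhibition across the screen plus 3 SD, cut at about 25% in these data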;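 also: inhibitors block binding of the rhodamine activity-based probe so polarization drops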
Fam108B counter: Fam108B inhibition, counter-screen for RBBP9 inhibitors; recombinant Fam108B, FP-Rh probe fluorescence polarization; inhibition, % at 9.51 µM; 300,000 compounds, 0.33% hits; AID 1947;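 active = inhibition above the screen mean inhibition plus 3 SD, computed separately per campaign, cut at about 18% in these data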;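 also: inhibitors lower polarization as less probe binds the enzyme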
PAFAH1B3 FP inh: blocks human PAF acetylhydrolase 1B catalytic subunit 3. recombinant PAFAH1B3, FP-rhodamine probe, fluorescence polarization. inhibition, % at 3.39 µM. Q15102. AID 492972. 340,000 compounds, 0.28% hits;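 active = inhibition above the screen-wide average of all tested compounds plus 3 SD, cut at about 25% in these data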
Target sequence (Q15102 whole entry, looked up): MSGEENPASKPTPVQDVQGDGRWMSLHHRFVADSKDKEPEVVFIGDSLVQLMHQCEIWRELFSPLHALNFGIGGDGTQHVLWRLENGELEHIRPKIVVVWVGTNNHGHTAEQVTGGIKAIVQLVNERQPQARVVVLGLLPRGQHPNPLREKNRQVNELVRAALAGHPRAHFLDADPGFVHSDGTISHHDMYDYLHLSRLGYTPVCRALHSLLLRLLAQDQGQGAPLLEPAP
PAFAH2 FP inh: inhibitors of human PAFAH2; Q99487; recombinant PAFAH2, FP-rhodamine activity probe, fluorescence polarization; inhibition, % at 3.39 µM; 340,000 compounds, 0.99% hits; AID 492956;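 active = inhibition above the mean over all tested compounds plus 3 SD, cut at about 30% in these data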;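 also: inhibitors block probe labeling of enzyme so polarization drops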
PME-1 inh: PME-1 (human) inhibition. Q9Y570. recombinant PME-1, FP-Rh probe fluorescence polarization. inhibition, % at 5.9 µM. 320,000 compounds, 0.53% hits. AID 2130;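 active = inhibition above the campaign mean of all compounds plus 3 SD, cut at about 26% in these data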;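 also: competitive labeling of PME-1 active site by serine hydrolase directed probe; inhibitors block probe labeling so polarization falls and inhibition rises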
Target sequence (Q9Y570 whole entry, looked up): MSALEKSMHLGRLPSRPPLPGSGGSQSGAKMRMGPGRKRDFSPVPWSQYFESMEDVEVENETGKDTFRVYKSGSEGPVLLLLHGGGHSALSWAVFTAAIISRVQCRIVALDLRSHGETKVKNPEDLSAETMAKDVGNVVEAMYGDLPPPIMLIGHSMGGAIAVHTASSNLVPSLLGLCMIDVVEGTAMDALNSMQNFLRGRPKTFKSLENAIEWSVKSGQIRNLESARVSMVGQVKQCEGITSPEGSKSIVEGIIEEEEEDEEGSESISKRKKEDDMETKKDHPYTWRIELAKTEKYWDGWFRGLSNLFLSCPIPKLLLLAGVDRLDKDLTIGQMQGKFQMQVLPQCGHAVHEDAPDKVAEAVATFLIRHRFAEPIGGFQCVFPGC
Each line names hits and unclear results; the compound was inactive in the other large screens. This is a sample that favours compounds with a hit; in the whole collection about 2.8% have one here.

COc1ccccc1CCC(=O)NNC(=O)c1cccs1	none (no result: Fam108B counter, PME-1 inh)
COC(CN(C)C(=O)C1CCC(CNS(=O)(=O)c2ccc(C)cc2)CC1)OC (centres undefined)	pPAFAH FP inh 25
Cn1c(=O)c2c(nc(N3CCOCC3)n2CC(=O)C23CC4CC(CC(C4)C2)C3)n(C)c1=O	PAFAH1B2 FP inh 27
CCc1ccc(-n2cccc2/C=C2/C(=N)N3C(=NC2=O)SN=C3S(C)(=O)=O)cc1	none
CC(C(=O)O)N(C(=O)c1ccccc1)c1ccc(F)cc1 (centres undefined)	PAFAH1B2 FP inh 29
O=C(CCNS(=O)(=O)c1ccc(Br)cc1)NCCCSc1ccccc1	PAFAH1B2 FP inh 26 (no result: Fam108B counter)
O=C(O)COc1ccc(Br)cc1C(c1c(C(=O)O)[nH]c2ccccc12)c1c(C(=O)O)[nH]c2ccccc12	PAFAH1B2 FP inh 53.1
O=C(COC(=O)C1CC1)Nc1ccc(Cl)cc1Cl	PAFAH2 FP inh 64 (no result: Fam108B counter)
CCC(C)c1ccccc1NC(=O)COC(=O)C1=NN(c2ccccc2)C(=O)CC1 (centres undefined)	none (no result: Fam108B counter, PME-1 inh)
Cc1ccc(S(=O)(=O)Oc2cccc([N+](=O)[O-])c2)cc1	PAFAH1B2 FP inh 25 (no result: pPAFAH FP inh, Fam108B counter, PME-1 inh)
CC1Cc2c([nH]c3ccccc23)C2c3ccccc3CN12 (centres undefined)	none
Fc1ccc(-[n+]2nc(Nc3ccccc3)sc2-c2c3ccccc3cc3ccccc23)cc1	pPAFAH FP inh 26.3
CC(NC(N)=O)C(=O)OCC(=O)c1ccc(-c2ccccc2)cc1 (centres undefined)	none
C=C[C@@H](C)N(Cc1ccc(OC)cc1)S(=O)(=O)N(Cc1ccccc1)[C@H](C=C)C(C)C	none (no result: Fam108B counter)
COc1cc2c(C#N)c(N3CCc4ccccc4C3)nc(N)c2c(N)n1	PME-1 inh 39
Cc1cc(C)cc(C(=O)N(NC(=O)Nc2ccc(Cl)cc2)C(C)(C)C)c1	none
COc1ccc(OC)c(NC(=O)COC(=O)CCC2CCCC2)c1	pPAFAH FP inh 33 (no result: Fam108B counter)
CCCn1nnc(NC(=O)Cc2ccc(Cl)cc2)n1	PAFAH1B2 FP inh 27
O=C(CN1C(=O)NC2(CCc3ccccc32)C1=O)Nc1ccccc1Cl (centres undefined)	none (no result: Fam108B counter, PME-1 inh)
O=C(NCc1ccccc1)C1CCC(=O)N(CCN2CCOCC2)C1 (centres undefined)	none
O=C(CCCN1C(=O)/C(=C\c2ccco2)SC1=S)Nc1ccc2ccccc2c1	pPAFAH FP inh 28
O=C1NC(c2cccc3ccccc23)Nc2ccccc21 (centres undefined)	none (no result: pPAFAH FP inh, Fam108B counter, PME-1 inh)
CCN(C(=O)CSc1nc2ccccc2o1)c1c(N)n(Cc2ccccc2)c(=O)[nH]c1=O	pPAFAH FP inh 29
CCCCCC#CCC#CCC#CCC#CCCCC(=O)O	pPAFAH FP inh 61 (no result: PAFAH1B2 FP inh, PAFAH1B3 FP inh, PAFAH2 FP inh)
COc1cc2c(cc1NC(=O)C(C)NCc1ccccc1)oc1ccccc12 (centres undefined)	pPAFAH FP inh 26
CN(C)S(=O)(=O)c1ccc(Cl)c(NC(=O)COC(=O)CCC2CCCCC2)c1	pPAFAH FP inh 25, PAFAH2 FP inh 38 (no result: Fam108B counter, PME-1 inh)
Cc1cccc(S(=O)(=O)Nc2nc3ccccc3nc2OC(C)C)c1	none
Cc1ccc(S(=O)(=O)Nc2ccc3c(c2)C(=O)N([C@H](C)CO)C[C@H](C)[C@@H](CN(C)C(=O)Nc2ccc(C(F)(F)F)cc2)O3)cc1	pPAFAH FP inh 25 (no result: Fam108B counter, PME-1 inh)
Nc1nn(S(=O)(=O)c2ccccc2)cc1-c1ccc([N+](=O)[O-])cc1	PAFAH1B2 FP inh 32.0
O=C(CCCN1C(=O)/C(=C/c2ccccc2Cl)SC1=S)NNC(=O)c1ccccc1	pPAFAH FP inh 32
Cc1ccc(S(=O)(=O)n2nc(-c3cccnc3)nc2N)cc1	PAFAH1B2 FP inh 33.1
Nc1nc(SCc2ccccc2)cc(SCc2ccccc2)n1	none (no result: pPAFAH FP inh, Fam108B counter, PME-1 inh)
COc1cc(NC(=O)c2cc3ccccc3cc2OC)ccc1NC(=O)c1cccs1	none
Cc1c(NC(=O)/C(C#N)=C/c2ccc(-c3ccccc3Cl)o2)c(=O)n(-c2ccccc2)n1C	pPAFAH FP inh 27
O=S(=O)(Nc1cccc(Cl)c1)c1ccc2oc(=S)[nH]c2c1	pPAFAH FP inh 32
Cn1c(=O)c2c([nH]c(=O)n2C)n(Cc2ccccc2)c1=O	none (no result: PAFAH1B2 FP inh, PAFAH1B3 FP inh, PAFAH2 FP inh)
Cc1cccc(NS(=O)(=O)c2cc(C(=O)NCCC3=CCCCC3)ccc2Cl)c1	PAFAH1B2 FP inh 25
Cc1ccc(C(=O)NNC(=O)c2ccc3ccccc3c2O)cc1	none
O=C(NC(=S)Nc1ccc(N2CCOCC2)cc1)c1ccc(Cl)cc1	none
Cc1ccnc(NC(=O)C2CCN(S(=O)(=O)c3ccc(C)c(C)c3)CC2)c1	none
CCO[C@@H]1OC(C(=O)N2CCN(Cc3ccccc3)CC2)=C[C@H](c2cn(C(C)=O)c3ccccc23)[C@H]1CCCO	PME-1 inh 71
O=C(NCCc1ccc(C(F)(F)F)cc1)C1CCC(=O)N(CCc2cccc(F)c2)C1 (centres undefined)	none
O=C(O)c1[nH]c2ccccc2c1C(c1ccccc1)c1c(C(=O)O)[nH]c2ccccc12	PAFAH1B2 FP inh 88.5
CC(C)(C)c1ccc(OCC(=O)NNC(=S)NC(=O)c2ccco2)c(Br)c1	none
Cc1c(C(=O)N2CCCCC2)c(S(=O)(=O)N2CCN(c3ccc(Cl)cc3)CC2)c(C)n1C	pPAFAH FP inh 25
O=C1CCC(=O)N1c1ccc(S(=O)(=O)Nc2ccc(Br)cc2)cc1	pPAFAH FP inh 33
Cc1ccccc1NC(=O)c1ccccn1	pPAFAH FP inh 27
Nc1cc(C(=O)O)ccc1Nc1ccccc1	pPAFAH FP inh 26.5
COc1ccc(NC(=O)COC(=O)C2C3CC4OC(=O)C2C4C3)cc1 (centres undefined)	none
Cc1ccc(CNC(=O)Cn2cccc2C(=O)c2ccccc2C)cc1	PAFAH1B2 FP inh 26.6
COc1cc(NC(=O)CSc2nc3ccccc3cc2C)c(C(=O)O)cc1OC	none
COC(=O)c1sccc1NC(=O)CSc1ccccc1N	none
O=C1Nc2ccc(Br)cc2/C1=N\N=C\C1=C(N2CCOCC2)C(=C/c2ccccc2)/CC1	none (no result: pPAFAH FP inh, Fam108B counter, PME-1 inh)
N#CC1(C#N)C(c2ccccc2)OC23CCCCC2C1(C#N)C(=N)O3 (centres undefined)	none
CC(NC(=O)COC(=O)c1ccc(OCC2CCCO2)cc1)c1ccccc1Cl (centres undefined)	pPAFAH FP inh 25.1, PAFAH2 FP inh 88.1 (no result: Fam108B counter)
CN(CC(=O)Nc1ccc(Cl)c(C(F)(F)F)c1)C(=O)c1cccc2cccnc12	none (no result: Fam108B counter)
COc1ccc(C(=O)Nc2cccc(NC(=O)c3ccc(OC)c(OC)c3)n2)cc1OC	none
N/C(=N\OC(=O)C1CCCCC1)c1ccc(Br)cc1	none
O=C(CN1CCC(c2nc3ccccc3s2)CC1)N1CCCCC1	none
CCCSc1nnc(NC(=O)c2ccco2)s1	none
Nc1n[nH]c(C2CC2)c1N=Nc1ccc(Cl)cc1	none (no result: PAFAH1B2 FP inh, PAFAH1B3 FP inh, PAFAH2 FP inh)
O=C(CSc1n[nH]c(=O)[nH]c1=O)c1ccc(Cl)cc1Cl	PAFAH1B2 FP inh 29.7
COc1ccc(NS(=O)(=O)c2ccc(OC)c(NC(=O)CCC3CCCC3)c2)cc1	pPAFAH FP inh 27
COc1ccc(-c2csc3ncnc(N4CCN(c5ccccc5[N+](=O)[O-])CC4)c23)cc1	none
CCc1cc2ccccc2nc1SCC(=O)Nc1cc(OC)c(OC)cc1C(=O)O	pPAFAH FP inh 33.2
Cc1ccc(SCCNC(=O)c2ccccc2)cc1	PAFAH1B2 FP inh 27
CC1CCc2c(sc3nc(CN4CCOCC4)nc(NS(=O)(=O)c4cccc([N+](=O)[O-])c4)c23)C1 (centres undefined)	pPAFAH FP inh 25.4
CCn1c(C(=O)NCc2cccnc2)cc2sc(Cl)cc21	none
Cc1ccc(Nc2cc(C)c3c(O)cccc3n2)cc1C	PME-1 inh 31
CC(C)(C)c1ccc(CNC(=O)C2CCCN2C(=O)Nc2ccccc2)cc1 (centres undefined)	PAFAH1B2 FP inh 25

Screens deposited in PubChem BioAssay by The Scripps Research Institute Molecular Screening Center.
